Compounds without any hit were thinned out: in the full panel of roughly 83,000, 20% have a hit.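 Assay: single dose, 48 h. Readout: percent growth (0 = no net growth; negative = cell death). Active: <10.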 A number with no mark means an inactive call. The source made the active and inactive calls.
What was measured:
Assay in all cases: NCI-60 one-dose screen, 48 h (100 = growth as untreated, 0 = no growth, -100 = all killed)
Conditions in all cases: 10 µM unless noted
DU-145 prostate = system: DU-145 prostate
K-562 leukemia = system: K-562 leukemia
MALME-3M melanoma = system: MALME-3M melanoma
MDA-MB-231 breast = system: MDA-MB-231 breast
RXF 393 renal = system: RXF 393 renal
SF-268 CNS = system: SF-268 CNS
SF-295 CNS = system: SF-295 CNS
SF-539 CNS = system: SF-539 CNS
UACC-257 melanoma = system: UACC-257 melanoma
M14 melanoma = system: M14 melanoma
HCT-15 colon = system: HCT-15 colon
HT29 colon = system: HT29 colon
SNB-75 CNS = system: SNB-75 CNS
SNB-19 CNS = system: SNB-19 CNS
U251 CNS = system: U251 CNS
PC-3 prostate = system: PC-3 prostate
SK-MEL-5 melanoma = system: SK-MEL-5 melanoma
UACC-62 melanoma = system: UACC-62 melanoma
LOX IMVI melanoma = system: LOX IMVI melanoma
SK-MEL-28 melanoma = system: SK-MEL-28 melanoma

| SMILES | growth (DU-145 prostate) | growth (K-562 leukemia) | growth (MALME-3M melanoma) | growth (MDA-MB-231 breast) | growth (RXF 393 renal) | growth (SF-268 CNS) | growth (SF-295 CNS) | growth (SF-539 CNS) | growth (UACC-257 melanoma) | growth (M14 melanoma) | growth (HCT-15 colon) [%] | growth (HT29 colon) | growth (SNB-75 CNS) | growth (SNB-19 CNS) | growth (U251 CNS) | growth (PC-3 prostate) | growth (SK-MEL-5 melanoma) | growth (UACC-62 melanoma) | growth (LOX IMVI melanoma) | growth (SK-MEL-28 melanoma) |
| --- | --- | --- | --- | --- | --- | --- | --- | --- | --- | --- | --- | --- | --- | --- | --- | --- | --- | --- | --- | --- |
| Cc1ccc2nc(NC(=O)CSc3nc(Nc4ccc([N+](=O)[O-])cc4)c(C#N)c(-c4ccccc4)n3)sc2c1 | 104% | 87.6% | 110% | 93.7% | 92.7% | 93.7% | 95.6% | 92.8% | 105% | 114% | 93.6 | 96.7% | 85.6% | 93.9% | 93.2% | 93.8% | 98% | 86% | 96.7% | 109% |
| CCN(CC)CCCCCCNc1cc(OC)c(Cl)c2cccnc12 | 95.4% | 59.6% | 88.4% | 66.8% | 84.6% | 85.3% | 82.3% | 81.9% | -1.76% (active) | 27.2% | 78.4 | 16.2% | 63.5% | 96.4% | 74.4% | 64.9% | 68.7% | -30.6% (active) | 55.7% | 64.6% |
| COc1cc(N=Nc2ccc(N)cc2)c(OC)cc1N=Nc1ccccc1.[Cl][Zn][Cl] | 118% | 104% | 74.1% | 84.6% | 114% | 96.5% | 116% | 87.9% | 109% | 101% | 91.2 | 113% | 80.9% | 105% | 104% | 90.7% | 102% | 92.2% | 88% | 109% |
| Cc1ccc(NS(=O)(=O)c2ccc3c(c2)C(=O)CC(c2ccc(C(=O)C(C)C)cc2)N3)cc1C (stereo not given) | 83.5% | 39.7% | 51.1% | 78.5% | 75.3% | 68% | 37.7% | 71.5% | 43.1% | 73% | 57 | 91.3% | 55.7% | 68.2% | 68% | 46% | -10.4% (active) | 52.8% | 55.6% | 77% |
| CSc1n(Cc2ccc3ccccc3c2)c(C)c[n+]1Cc1ccc2ccccc2c1 | -12.8% (active) | 8.26% (active) | -25.1% (active) | -30.8% (active) | -26.1% (active) | -11.7% (active) | -23.3% (active) | 8.44% (active) | -41.5% (active) | -14.3% (active) | 24.4 | -11.2% (active) | -32.4% (active) | 3.42% (active) | 2.53% (active) | 0.0083% (active) | -95.8% (active) | -56.2% (active) | -91.5% (active) | -9.19% (active) |
| O=c1[nH][n+](-c2ccc(Cl)cc2)no1 | 59.7% | 10.4% | 84.7% | 70.7% | 121% | 47.7% | 34.5% | 66.7% | 64.9% | 81.5% | 34.5 | 95% | 74.4% | 91.3% | 83.2% | 72% | 96.1% | 5.96% (active) | 28.4% | 77.3% |
| CCOc1ccccc1-c1cc(-c2cccs2)c(C#N)c(=O)[nH]1 | 111% | 48.6% | 84.9% | 89% | 79.6% | 92.5% | 93.6% | 87.3% | 101% | 85.1% | 56.8 | 120% | 45.8% | 86.1% | 88.6% | 84.5% | 85.8% | 63.7% | 86.6% | 94.6% |
| OC(COc1ccccc1Cl)COc1ccccc1Cl | 116% | 100% | 96.8% | 101% | 96.7% | 97.3% | 104% | 95.5% | 120% | 93.2% | 86.1 | 92.5% | 85.4% | 108% | 91.5% | 95.9% | 96.8% | 92% | 85.3% | 94.2% |
| CC1(C)OC2C(CO[Si](C)(C)C(C)(C)C)OC(n3c(I)c(C#C[Si](C)(C)C)c(=O)[nH]c3=O)C2O1 (stereo not given) | 107% | 67.5% | 109% | 98% | -32.9% (active) | 108% | 140% | 105% | 91.3% | 106% | 93 | -32.6% (active) | -71.4% (active) | 105% | 88.4% | 91.4% | 95.9% | 92.8% | 86.6% | -53.9% (active) |
| CC1CC(C(C)(C)C)C(=O)C(C(C)(C)C)C1 (stereo not given) | 112% | 102% | 105% | 109% | 112% | 103% | 105% | 101% | 102% | 118% | 97.8 | 93.4% | 105% | 106% | 105% | 108% | 105% | 100% | 106% | 116% |
| O=C1/C(=C2/C=Nc3ccccc32)N(O)c2ccccc21 | 73.7% | 19.6% | 56.3% | 64.9% | 92.2% | 76% | 71% | 104% | 45% | 87.4% | 49.5 | 100% | 102% | 93% | 84.9% | 51% | 68% | 33.6% | 33.5% | 92.8% |
| CCCCc1ccc(Nc2ccc(Nc3ccc(CCCC)cc3S(=O)(=O)O)c3c2C(=O)c2ccccc2C3=O)c(S(=O)(=O)O)c1 | 107% | 114% | 110% | 83.1% | 95% | 99.7% | 101% | 96.5% | 88.3% | 101% | 104 | 113% | 89.9% | 104% | 103% | 39.1% | 91.9% | 84.5% | 86.4% | 108% |
| COC1=CC(=O)C[C@@H](C)[C@]12Oc1c(Cl)c(OC)cc(OC)c1C2=O | 105% | 32.9% | 85.2% | 84.1% | 86.8% | 93.5% | 96.8% | 104% | 84.5% | 66.3% | 76.9 | 104% | 67.8% | 95.7% | 92.1% | 87.5% | 84.3% | 73.3% | 80.8% | 85.7% |
| COc1c(CCC[P+](c2ccccc2)(c2ccccc2)c2ccccc2)cc2c(c1OC)OCO2 | 23.5% | 12.3% | 9.97% (active) | -8.84% (active) | 29% | 15.4% | 20.8% | 20.2% | -3.96% (active) | 12.2% | 92.3 | 38.2% | -3.69% (active) | 9.64% (active) | 7.32% (active) | -0.165% (active) | -68.6% (active) | -3.8% (active) | 15.9% | 25.1% |
